A word on the inhibition: it is the drop in the measured response relative to a control, in per cent.

Solute carrier family 2, facilitated glucose transporter member 1 (Homo sapiens), sequence (P11166 whole entry): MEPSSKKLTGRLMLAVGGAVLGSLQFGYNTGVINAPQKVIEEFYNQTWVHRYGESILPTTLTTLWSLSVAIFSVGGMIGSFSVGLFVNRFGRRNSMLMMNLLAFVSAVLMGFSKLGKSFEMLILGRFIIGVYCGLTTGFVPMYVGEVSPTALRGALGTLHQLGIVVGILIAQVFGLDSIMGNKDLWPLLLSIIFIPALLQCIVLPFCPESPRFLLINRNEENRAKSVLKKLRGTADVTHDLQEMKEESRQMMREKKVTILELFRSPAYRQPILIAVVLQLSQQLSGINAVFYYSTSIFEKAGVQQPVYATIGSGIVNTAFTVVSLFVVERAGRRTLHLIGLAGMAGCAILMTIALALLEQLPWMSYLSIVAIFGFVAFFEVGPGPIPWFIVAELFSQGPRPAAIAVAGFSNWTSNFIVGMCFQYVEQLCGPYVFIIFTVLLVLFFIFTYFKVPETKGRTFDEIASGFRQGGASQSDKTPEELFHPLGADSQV

One test addresses Solute carrier family 2, facilitated glucose transporter member 1 (Homo sapiens) (UniProt P11166). The test is described as follows: ST_JUDE_LEISH: Cytotoxicity at 2uM final concentration against transgenic Leishmania Mexicana promastigotes LmGLUT1 that are glucose transport deficient and complemented with the human glucose transporter GLUT1. Activity is measured by DNA content using SYBR green in vitro. Format: functional.
Take `COc1ccc(N(c2nc(-c3cc(Cl)ccc3Cl)cs2)C2CCNC2)cc1` (stereo not given): the inhibition came to 4.89%.
Same read-out and setting: the same measure for `O=C(NCCc1cccc(F)c1)c1ccc(N2CCN(c3ccncc3)CC2)cn1`: 8.21%; for `COc1cc2nc(N(C)Cc3cccc(I)c3)nc(N)c2cc1OC`: 4.75%; for `CC(C)(C)c1ccc(CN2CCC(CNC(=O)c3cc(-c4cccc(F)c4)cs3)C2)cc1` (stereo not given): 4.3%.
For `O=C(NC1CC1)c1ccc(Cn2c(SCc3cccc(Cl)c3)nc3ccccc3c2=O)cc1`, the inhibition is 0.42%.
Consider `CC1(C)N=C(NC(=O)c2cc([N+](=O)[O-])cc([N+](=O)[O-])c2)N=C(N)N1OCc1cccc2ccccc12`, for which the inhibition was -1.97%.
On the same count and under the same terms, the same measure for `c1ccc(CN2CCC(NCc3ccccc3-c3ccc(CNC4CCCC4)cc3)CC2)cc1`: 4.61%; for `CNC(=O)COc1ccc(Nc2nnc(-c3ccc(C)c(S(=O)(=O)NCC4CCCO4)c3)c3ccccc23)cc1` (stereo not given): 1.3%.
As for `Cn1cncc1-c1ccc2ncnc(Nc3ccc(OCc4ccccc4)cc3)c2c1`, the inhibition turned out to be 0.55%.
`COc1cccc(-c2csc(C(=O)NCC3CCN(Cc4ccc(C(C)(C)C)cc4)C3)c2)c1` (stereo not given): the inhibition was determined as 3.1%.
For the compound `CC(C)N1CCC(N(Cc2ccc(-c3ccc(C(F)(F)F)cc3)cc2)C(=O)Cn2c(CCc3cccc(F)c3F)nc(=O)c3cccnc32)CC1`, the inhibition is 2.74%.
Same read-out and setting: the same measure for `CCCCCCCCN1CCN(CCCCCCNc2c3ccccc3nc3ccccc23)CC1`: 55.5%; for `COc1ccc(CC(=O)NC(CCN2CCC3(CCc4ccccc43)CC2)c2ccc(Cl)c(Cl)c2)cc1` (stereo not given): 0.25%.
On to `CN=C(Nc1c(Cl)cccc1Cl)N(C)C`, for which the inhibition is 2.85%.
Still for that read-out and setting: the same measure for `C=C[C@H]1CN(CCCCCCC)CC[C@H]1CCN(C)c1ccnc2ccc(OC)cc12`: 1.17%; for `COc1ccc(Br)cc1C1Nc2ccc3ccccc3c2C2=C1C(=O)CC(c1ccccc1)C2` (stereo not given): 1.86%; for `CS(=O)(=O)c1ccc(-c2cnc(N)c(-c3ccc(O)cc3)c2)cc1`: 2.19%.
As to `Cc1[nH]c2ccc(C#N)cc2c(=O)c1Br`, the inhibition stood at 2.13%.
Still for that read-out and setting: the same measure for `O=C(Nc1ccc(-c2ccc(CN3CCNCC3)cc2)cc1)c1cccc(Cl)c1`: 107%; for `COc1cccc(CN2CCCC(CCC(=O)Nc3ccc(C(F)(F)F)cc3)C2)c1O` (stereo not given): 1.04%; for `CN(C)c1cccc2c(S(=O)(=O)Nc3cccc(CCN4CCC(N5CCCCC5)CC4)c3)cccc12`: 0.3%.
Same read-out and setting: the same measure for `O=C(NCCN1CCCC1)c1cccc(-c2ccc(-c3nc4cc(F)ccc4[nH]3)s2)c1`: 2.21%; for `O=C(/C=C/c1ccc(Cl)c(Cl)c1)NCCCCCN1CCC(NC(=O)NCCc2ccccc2)CC1`: 1.48%; for `CCCCCNc1nc2nc(N)nc(N)c2nc1-c1ccccc1`: 7.52%.
On the same count and under the same terms, the same measure for `Cc1cccc(C(=O)Nc2ccnc(N3CCC(N(C)Cc4cccc(O)c4)CC3)c2)c1`: 2.07%; for `CN(C)S(=O)(=O)c1ccc(N2CCN(CCC3(c4cccc(F)c4)CCN(C(=O)C(C)(C)C)CC3)CC2)c2nonc12`: 9.09%.
In the case of `O=C(N[C@@H](CC1CCCCC1)C(=O)NCCN1CCOCC1)c1ccc(O)c(-c2ccc(Cl)c(Cl)c2)c1`, the inhibition was -0.52%.
On to `COc1ccc(S(=O)(=O)N2CCOCC2)cc1NC(=O)c1cc2ccccc2o1`, for which the inhibition was 2.09%.
As for `COc1cc(C(=O)N2CCN(C(C)C)CC2)ccc1CN(C)CCCCN1CCN(c2cccc(Cl)c2Cl)CC1`, the inhibition stood at 1.77%.
Still for that read-out and setting: the same measure for `O=C(N[C@@H](Cc1ccccc1)[C@H](O)CNC1CCc2ccccc2C1)c1cc(C2CCCC2)cc(N2CCCC2=O)c1` (stereo not given in full): -3.59%; for `COc1ccc(C2=C(Nc3ccc4oc5ccccc5c4c3)c3ccccc3C2=O)cc1`: 0.72%; for `CCN(CC)c1cc(C)c2cc(NC(=O)c3cc(=O)c4ccccc4o3)ccc2n1`: 6.32%.
On to `CN(C)C(=O)C(CC(=O)NCc1ccccc1Cl)N(C)C.CN(C)C(=O)CC(C(=O)NCc1ccccc1Cl)N(C)C` (stereo not given), for which the inhibition is 3.97%.
On the same count and under the same terms, the same measure for `CCCc1ccc(N2C(N)=NC(N)=NC2(C)C)cc1`: 1.9%.
In the case of `C=CCn1c(=N)c(C(=O)NC2CCCCC2)cc2c(=O)n3cccc(C)c3nc21`, the inhibition was determined as 11.3%.
Same read-out and setting: the same measure for `CCOc1ccc(-c2nonc2NC(=O)CC(C)C)cc1OCC`: -0.61%; for `O=[N+]([O-])c1cccc(-c2nc3cc(C4=NC5CCCCC5N4)ccc3[nH]2)c1` (stereo not given): 0.61%.
Still for that read-out and setting: the same measure for `O=C(NCc1ccccc1[S+]([O-])c1ccccc1CO)C(F)(F)F` (stereo not given): -1.33%; for `Cc1ccccc1C(=O)NC(NC(=S)Nc1ccc([N+](=O)[O-])cc1)C(Cl)(Cl)Cl` (stereo not given): 0.54%; for `COc1ccccc1NC(=S)N/N=C/c1ccc(O)cc1O`: 1.28%.

The target in a further test is Hexose transporter 1 (Plasmodium falciparum) (UniProt O97467). The test is described as follows: ST_JUDE_LEISH: Cytotoxicity at 2uM final concentration against transgenic Leishmania Mexicana promastigotes LmPfHT that are glucose transport deficient and complemented with the Plasmodium falciparum hexose transporter. Activity is measured by DNA content using SYBR green in vitro. Format: functional.
Take `COc1ccc(N(c2nc(-c3cc(Cl)ccc3Cl)cs2)C2CCNC2)cc1` (stereo not given): the inhibition stood at 4.65%.
Same read-out and setting: the same measure for `O=C(NCCc1cccc(F)c1)c1ccc(N2CCN(c3ccncc3)CC2)cn1`: 4.37%; for `COc1cc2nc(N(C)Cc3cccc(I)c3)nc(N)c2cc1OC`: 7.24%.
For the compound `CC(C)(C)c1ccc(CN2CCC(CNC(=O)c3cc(-c4cccc(F)c4)cs3)C2)cc1` (stereo not given), the inhibition came to 4.53%.
`O=C(NC1CC1)c1ccc(Cn2c(SCc3cccc(Cl)c3)nc3ccccc3c2=O)cc1`: the inhibition is -0.54%.
As to `CC1(C)N=C(NC(=O)c2cc([N+](=O)[O-])cc([N+](=O)[O-])c2)N=C(N)N1OCc1cccc2ccccc12`, the inhibition is -0.29%.
The same measure, in the same setting: the same measure for `c1ccc(CN2CCC(NCc3ccccc3-c3ccc(CNC4CCCC4)cc3)CC2)cc1`: 3.06%.
For `CNC(=O)COc1ccc(Nc2nnc(-c3ccc(C)c(S(=O)(=O)NCC4CCCO4)c3)c3ccccc23)cc1` (stereo not given), the inhibition amounted to 0.12%.
In the case of `Cn1cncc1-c1ccc2ncnc(Nc3ccc(OCc4ccccc4)cc3)c2c1`, the inhibition was determined as 1.48%.
Still for that read-out and setting: the same measure for `COc1cccc(-c2csc(C(=O)NCC3CCN(Cc4ccc(C(C)(C)C)cc4)C3)c2)c1` (stereo not given): -1.27%.
On the same count and under the same terms, the same measure for `CC(C)N1CCC(N(Cc2ccc(-c3ccc(C(F)(F)F)cc3)cc2)C(=O)Cn2c(CCc3cccc(F)c3F)nc(=O)c3cccnc32)CC1`: 1.97%; for `CCCCCCCCN1CCN(CCCCCCNc2c3ccccc3nc3ccccc23)CC1`: 28.6%.
Still for that read-out and setting: the same measure for `COc1ccc(CC(=O)NC(CCN2CCC3(CCc4ccccc43)CC2)c2ccc(Cl)c(Cl)c2)cc1` (stereo not given): -0.66%.
With `CN=C(Nc1c(Cl)cccc1Cl)N(C)C`, the inhibition came out at 4.13%.
Regarding `C=C[C@H]1CN(CCCCCCC)CC[C@H]1CCN(C)c1ccnc2ccc(OC)cc12`, the inhibition was 2.44%.
In the case of `COc1ccc(Br)cc1C1Nc2ccc3ccccc3c2C2=C1C(=O)CC(c1ccccc1)C2` (stereo not given), the inhibition came to 2.25%.
As to `CS(=O)(=O)c1ccc(-c2cnc(N)c(-c3ccc(O)cc3)c2)cc1`, the inhibition turned out to be 1.67%.
With `Cc1[nH]c2ccc(C#N)cc2c(=O)c1Br`, the inhibition amounted to 1.62%.
On to `O=C(Nc1ccc(-c2ccc(CN3CCNCC3)cc2)cc1)c1cccc(Cl)c1`, for which the inhibition stood at 104%.
Consider `COc1cccc(CN2CCCC(CCC(=O)Nc3ccc(C(F)(F)F)cc3)C2)c1O` (stereo not given), for which the inhibition amounted to 2.12%.
On the same count and under the same terms, the same measure for `CN(C)c1cccc2c(S(=O)(=O)Nc3cccc(CCN4CCC(N5CCCCC5)CC4)c3)cccc12`: -3.51%; for `O=C(NCCN1CCCC1)c1cccc(-c2ccc(-c3nc4cc(F)ccc4[nH]3)s2)c1`: 2.37%.
With `O=C(/C=C/c1ccc(Cl)c(Cl)c1)NCCCCCN1CCC(NC(=O)NCCc2ccccc2)CC1`, the inhibition stood at 1.69%.
`CCCCCNc1nc2nc(N)nc(N)c2nc1-c1ccccc1`: the inhibition turned out to be 9.23%.
Still for that read-out and setting: the same measure for `Cc1cccc(C(=O)Nc2ccnc(N3CCC(N(C)Cc4cccc(O)c4)CC3)c2)c1`: 1.88%.
As for `CN(C)S(=O)(=O)c1ccc(N2CCN(CCC3(c4cccc(F)c4)CCN(C(=O)C(C)(C)C)CC3)CC2)c2nonc12`, the inhibition turned out to be 8.17%.
Still for that read-out and setting: the same measure for `O=C(N[C@@H](CC1CCCCC1)C(=O)NCCN1CCOCC1)c1ccc(O)c(-c2ccc(Cl)c(Cl)c2)c1`: 1.41%.
`COc1ccc(S(=O)(=O)N2CCOCC2)cc1NC(=O)c1cc2ccccc2o1`: the inhibition worked out at 3.19%.
Same read-out and setting: the same measure for `COc1cc(C(=O)N2CCN(C(C)C)CC2)ccc1CN(C)CCCCN1CCN(c2cccc(Cl)c2Cl)CC1`: 1.73%.
Consider `O=C(N[C@@H](Cc1ccccc1)[C@H](O)CNC1CCc2ccccc2C1)c1cc(C2CCCC2)cc(N2CCCC2=O)c1` (stereo not given in full), for which the inhibition was 2.21%.
Same read-out and setting: the same measure for `COc1ccc(C2=C(Nc3ccc4oc5ccccc5c4c3)c3ccccc3C2=O)cc1`: -0.17%; for `CCN(CC)c1cc(C)c2cc(NC(=O)c3cc(=O)c4ccccc4o3)ccc2n1`: 6.88%; for `CN(C)C(=O)C(CC(=O)NCc1ccccc1Cl)N(C)C.CN(C)C(=O)CC(C(=O)NCc1ccccc1Cl)N(C)C` (stereo not given): 4.82%.
Turning to `CCCc1ccc(N2C(N)=NC(N)=NC2(C)C)cc1`, the inhibition was found to be 1.17%.
Same read-out and setting: the same measure for `C=CCn1c(=N)c(C(=O)NC2CCCCC2)cc2c(=O)n3cccc(C)c3nc21`: 15.2%; for `CCOc1ccc(-c2nonc2NC(=O)CC(C)C)cc1OCC`: -0.84%; for `O=[N+]([O-])c1cccc(-c2nc3cc(C4=NC5CCCCC5N4)ccc3[nH]2)c1` (stereo not given): 2.08%.
On the same count and under the same terms, the same measure for `O=C(NCc1ccccc1[S+]([O-])c1ccccc1CO)C(F)(F)F` (stereo not given): -0.32%; for `Cc1ccccc1C(=O)NC(NC(=S)Nc1ccc([N+](=O)[O-])cc1)C(Cl)(Cl)Cl` (stereo not given): -1.37%; for `COc1ccccc1NC(=S)N/N=C/c1ccc(O)cc1O`: 6.07%.

(Values after ChEMBL document CHEMBL3433997, “St. Jude Leishmania screening dataset” (2016).)
